A number with no mark means an inactive call. Records with an inconclusive call do not appear. A call without a number means that no potency is given here. The source made the active and inactive calls. Unless noted, calls come from the whole dose curve; as a rule, active = well fitted curve in the direction sought with a large enough effect in the repeat runs; inconclusive = weak or mixed curves; inactive = no such curve, though single readings can be large; an effect the other way counts as inactive or inconclusive.
Experiments:
[1] = qHTS assay to identify small molecule HDAC inhibitors (AID 1259364);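 note: wild-type HCT-116 cells with endogenous class I/II HDAC activity; top concentration of the series differs between compounds; nearly all actives have a fitted effect of over 45% in size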
Procedure, shortened: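 Screening used wild-type human colon HCT-116 cells incubated overnight, dosed with compounds for 2 hours, and assayed with a homogeneous luminogenic HDAC I/II reagent for 30 minutes at room temperature.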

[2] = qHTS assay to identify small molecule HDAC inhibitors - cell viability counter screen (AID 1259365); note: nearly all actives have a fitted effect of over 50% in size; note: potency is the fitted concentration of half-maximal effect
Procedure, shortened: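 Wild-type HCT-116 cells, 1,500/well, cultured overnight, then compound-treated 2 h at 37 C. Viability measured as ATP luminescence with CellTiter-Glo after 30 min at room temperature.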

[3] = qHTS assay to identify small molecule agonists of the sonic hedgehog signaling (Shh) pathway - cell viability counter screen (AID 1259366); note: nearly all actives have a fitted effect of over 50% in size; note: potency is the fitted concentration of half-maximal effect
Procedure, shortened: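 NIH/3T3-derived Gli1-Luc reporter cells, 2,000 per well, received compound after 4 h and were treated about 23 h at 37C. Viability measured in the same wells by CellTiter-Fluor fluorescence after 1 h.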

[4] = qHTS assay to identify small molecule antagonists of the sonic hedgehog signaling (Shh) pathway (AID 1259369; calls by dose curve; note: nearly all actives have a fitted effect of over 45% in size; note: potency is the fitted concentration of half-maximal effect)
Procedure, shortened: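 NIH/3T3 stable Gli1-Luc clone, 2,000 cells/well, 4hr settle; cpd + conditioned medium 24hr; Luc reagent 30min RT; luminescence.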

[5] = target: Estrogen receptor beta (Homo sapiens) (UniProt Q92731); assay: qHTS assay to identify small molecule agonists of the estrogen receptor beta (ER-beta) signaling pathway (AID 1259377; active = well fitted activation curve with a large enough effect in the signal ratio in the repeat runs, not every such curve was filed as active; the % refers to the signal ratio; note: potency is the fitted concentration of half-maximal effect)
Procedure, shortened: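 ER-beta-UAS-bla HEK293T cells in medium with 2% charcoal-stripped FBS were exposed to compounds for 16 h at 37C. Beta-lactamase reporter activity was read as fluorescence after 2 h with LiveBLAzer B/G FRET substrate at room temperature.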

[6] = target: Estrogen receptor beta (Homo sapiens) (UniProt Q92731); assay: qHTS assay to identify small molecule antagonists of the estrogen receptor beta (ER-beta) signaling pathway (AID 1259378; active = well fitted inhibition curve with a large enough effect in the signal ratio in the repeat runs, not every such curve was filed as active; the % refers to the signal ratio; note: potency is the fitted concentration of half-maximal effect)
Procedure, shortened: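 ER-beta-UAS-bla HEK293T cells in 2% charcoal-stripped FBS medium treated with compound plus 1nM final 17-beta-estradiol for 16 hr at 37C. Beta-lactamase reporter read by FRET substrate fluorescence after 2 hours at room temperature.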

[7] = qHTS assay to identify small molecule antagonists of the estrogen receptor beta (ER-beta) signaling pathway - cell viability counter screen (AID 1259382); note: nearly all actives have a fitted effect of over 55% in size; note: potency is the fitted concentration of half-maximal effect
Procedure, shortened: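 Readout: luminescence, CellTiter-Glo, same wells as bla assay. System: ER-beta-UAS-bla GripTite HEK293T, 2% charcoal-stripped FBS. Exposure: compounds plus 1nM 17-beta-estradiol, 16 hr, 37C.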

[8] = target: Estrogen receptor (Homo sapiens) (UniProt P03372); assay: qHTS assay to identify small molecule agonists of the estrogen receptor alpha (ER-alpha) signaling pathway in the presence of an antagonist (AID 1259383; calls by dose curve; note: top concentration of the series differs between compounds; nearly all actives have a fitted effect of over 15% in size)
Procedure, shortened: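 Quantitative HTS confirmation: compounds titrated at 15 concentrations onto estrogen-deprived VM7Luc4E2 cells carrying a four-ERE luciferase construct, with ICI-182,780 present at 10.0nM final. Signal is luminescence after 22hr exposure.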

[9] = qHTS assay to identify small molecule agonists or antagonists of the thyroid stimulating hormone receptor (TSHR) signaling pathway - wild type cell line counter screen (AID 1259384; calls by dose curve)
Procedure, shortened: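 Wild-type Hek293 cells, 800/well, 18 h at 37C, then compound with Ro20-1724 for 30 min RT. cAMP by HTRF (cAMP-d2/anti-cAMP cryptate), 1 h RT, fluorescence read. 15 concentrations, triplicates.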

[10] = target: Thyrotropin receptor (Homo sapiens) (UniProt P16473); assay: qHTS assay to identify small molecule antagonists of the thyroid stimulating hormone receptor (TSHR) signaling pathway (AID 1259385; calls by dose curve; note: nearly all actives have a fitted effect of over 20% in size; note: potency is the fitted concentration of half-maximal effect)
Procedure, shortened: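 TSHR-HEK293 cells (800/well) plated 18 h, then compounds with Ro20-1724 and TSH at 1.5 ng/mL final, 30 min at room temperature. cAMP quantified by HTRF (cAMP-d2/anti-cAMP-cryptate, 1 h); 15 concentrations in triplicate.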

[11] = target: Progesterone receptor (Homo sapiens) (UniProt P06401); assay: qHTS assay to identify small molecule agonists of the progesterone receptor (PR) signaling pathway (AID 1346784; calls by dose curve; note: nearly all actives have a fitted effect of over 30% in size)
Procedure, shortened: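 PR-UAS-bla HEK 293T cells (beta-lactamase reporter under UAS) in 2% charcoal-stripped FBS, dosed with 23 nL compound after 6 hr, incubated 16hr at 37C. LiveBLAzer B/G FRET substrate added, fluorescence read after 2 hours.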

[12] = target: Progesterone receptor (Homo sapiens) (UniProt P06401); assay: qHTS assay to identify small molecule antagonists of the progesterone receptor (PR) signaling pathway (AID 1346795; active = well fitted inhibition curve with a large enough effect in the signal ratio in the repeat runs, not every such curve was filed as active; the % refers to the signal ratio; note: potency is the fitted concentration of half-maximal effect)
Procedure, shortened: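 PR-UAS-bla HEK293T cells with beta-lactamase reporter under UAS control, in 2% charcoal-stripped FBS, treated with compounds plus 1 nM promegestone (R5020, final) for 16 hr at 37C. Read-out: FRET beta-lactamase substrate fluorescence after 2 hr at room temperature.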

[13] = qHTS assay to identify small molecule agonists of the sonic hedgehog signaling (Shh) pathway (AID 1259368; calls by dose curve;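 note: NIH/3T3-derived 3T3Gli1-Luc cells carrying a stable Gli1-driven firefly luciferase reporter; series mostly up to about 92 µM; nearly all actives have a fitted effect of over 15% in size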)
Procedure, shortened: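 Hedgehog pathway agonism scored by increased firefly luciferase luminescence in 3T3Gli1-Luc cells treated 24 hr at 37 C; detection used a 30 min room-temperature reagent incubation.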

[14] = qHTS assay to identify small molecule agonists of the androgen receptor (AR) signaling pathway in the presence of an antagonist - cell viability counter screen (AID 1259379); note: nearly all actives have a fitted effect of over 25% in size; note: potency is the fitted concentration of half-maximal effect
Procedure, shortened: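 MDA-kb2 viability measured by CellTiter-Fluor fluorescence in the same wells as the luciferase signal; nilutamide 3.0uM final; 15-point compound titration; 16 hr at 37C.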

[15] = qHTS assay to identify small molecule agonists of the estrogen receptor beta (ER-beta) signaling pathway - cell viability counter screen (AID 1259380); note: potency is the fitted concentration of half-maximal effect; nearly all actives have a fitted effect of over 30% in size
Procedure, shortened: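 Measured: luminescence from CellTiter-Glo after 30 min at room temperature, added to wells already read for the LiveBLAzer FRET reporter (2 hr substrate); ER-beta-UAS-bla HEK293T cells had 16 hr compound treatment at 37C, 5% CO2.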

[16] = target: Androgen receptor (Homo sapiens) (UniProt P10275); assay: qHTS assay to identify small molecule agonists of the androgen receptor (AR) signaling pathway in the presence of an antagonist (AID 1259381; calls by dose curve; note: nearly all actives have a fitted effect of over 15% in size)
Procedure, shortened: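 Luminescent ONE-Glo read, 30min at room temperature, follows 16hr compound exposure (15 concentrations) of MDA-kb2 cells at 37C, 0% CO2, with nilutamide added at 3.0uM final.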

[17] = qHTS assay to identify small molecule agonists of the estrogen receptor alpha (ER-alpha) signaling pathway in the presence of an antagonist - cell viability counter screen (AID 1259386);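 note: cells exposed to compounds for 22 h at 37 °C before the viability read; nearly all actives have a fitted effect of over 30% in size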; note: potency is the fitted concentration of half-maximal effect
Procedure, shortened: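 The test measures whether compounds kill ER-alpha reporter cells (VM7Luc4E2) under antagonist co-treatment (ICI-182,780, 10.0nM). Fluorescence from CellTiter-Fluor is read after a 22hr exposure.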

[18] = qHTS assay to identify small molecule antagonists of the sonic hedgehog signaling (Shh) pathway - cell viability counter screen (AID 1259367); note: nearly all actives have a fitted effect of over 55% in size; note: potency is the fitted concentration of half-maximal effect
Procedure, shortened: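 Fluorescence read-out (CellTiter-Fluor, 1 hr at 37C) taken after 23 hr compound treatment of 3T3 Gli1-Luc cells stimulated with conditioned medium. Cells were seeded at 2,000 per well and pre-incubated 4 hr.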

Sequence of Estrogen receptor beta (Homo sapiens) (Q92731 whole entry, looked up): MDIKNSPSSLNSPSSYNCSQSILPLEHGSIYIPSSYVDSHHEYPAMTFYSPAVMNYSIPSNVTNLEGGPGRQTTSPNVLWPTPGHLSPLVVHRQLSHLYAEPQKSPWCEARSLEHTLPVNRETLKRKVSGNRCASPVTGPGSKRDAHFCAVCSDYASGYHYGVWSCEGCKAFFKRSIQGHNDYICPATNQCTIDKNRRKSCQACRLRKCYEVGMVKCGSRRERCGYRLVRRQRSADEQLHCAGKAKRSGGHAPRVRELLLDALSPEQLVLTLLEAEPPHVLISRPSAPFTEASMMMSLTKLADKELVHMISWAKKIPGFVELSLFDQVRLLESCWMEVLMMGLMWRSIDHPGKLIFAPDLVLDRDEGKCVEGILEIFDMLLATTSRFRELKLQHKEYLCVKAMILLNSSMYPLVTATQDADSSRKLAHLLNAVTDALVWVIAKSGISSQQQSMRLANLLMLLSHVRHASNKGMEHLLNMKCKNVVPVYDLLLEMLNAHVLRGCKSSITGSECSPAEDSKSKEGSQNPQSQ
Sequence of Progesterone receptor (Homo sapiens) (P06401 whole entry, looked up): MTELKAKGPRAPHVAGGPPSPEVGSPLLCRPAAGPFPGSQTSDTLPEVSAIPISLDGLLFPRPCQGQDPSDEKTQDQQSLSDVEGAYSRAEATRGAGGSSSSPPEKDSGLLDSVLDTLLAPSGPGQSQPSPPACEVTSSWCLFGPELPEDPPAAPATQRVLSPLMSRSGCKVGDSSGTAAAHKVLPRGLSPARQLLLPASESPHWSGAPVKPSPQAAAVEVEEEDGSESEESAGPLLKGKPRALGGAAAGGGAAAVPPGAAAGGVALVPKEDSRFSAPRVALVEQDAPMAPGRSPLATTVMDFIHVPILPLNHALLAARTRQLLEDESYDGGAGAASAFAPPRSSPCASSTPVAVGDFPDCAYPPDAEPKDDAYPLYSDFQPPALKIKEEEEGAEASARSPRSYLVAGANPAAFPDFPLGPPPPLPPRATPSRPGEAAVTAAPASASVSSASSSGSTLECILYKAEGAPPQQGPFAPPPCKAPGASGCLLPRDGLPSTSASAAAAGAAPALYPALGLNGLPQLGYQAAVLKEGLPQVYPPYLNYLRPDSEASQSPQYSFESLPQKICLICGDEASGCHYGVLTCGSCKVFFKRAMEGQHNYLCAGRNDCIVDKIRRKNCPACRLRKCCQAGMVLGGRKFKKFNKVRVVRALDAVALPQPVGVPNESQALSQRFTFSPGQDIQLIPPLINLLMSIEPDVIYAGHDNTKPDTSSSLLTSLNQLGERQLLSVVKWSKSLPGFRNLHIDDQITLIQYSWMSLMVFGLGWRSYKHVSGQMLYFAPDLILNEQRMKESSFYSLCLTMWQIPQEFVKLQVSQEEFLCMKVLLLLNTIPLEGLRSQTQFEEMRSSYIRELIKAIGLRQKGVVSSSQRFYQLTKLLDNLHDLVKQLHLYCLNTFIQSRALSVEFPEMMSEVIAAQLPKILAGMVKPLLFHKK
Sequence of Estrogen receptor (Homo sapiens) (P03372 whole entry, looked up): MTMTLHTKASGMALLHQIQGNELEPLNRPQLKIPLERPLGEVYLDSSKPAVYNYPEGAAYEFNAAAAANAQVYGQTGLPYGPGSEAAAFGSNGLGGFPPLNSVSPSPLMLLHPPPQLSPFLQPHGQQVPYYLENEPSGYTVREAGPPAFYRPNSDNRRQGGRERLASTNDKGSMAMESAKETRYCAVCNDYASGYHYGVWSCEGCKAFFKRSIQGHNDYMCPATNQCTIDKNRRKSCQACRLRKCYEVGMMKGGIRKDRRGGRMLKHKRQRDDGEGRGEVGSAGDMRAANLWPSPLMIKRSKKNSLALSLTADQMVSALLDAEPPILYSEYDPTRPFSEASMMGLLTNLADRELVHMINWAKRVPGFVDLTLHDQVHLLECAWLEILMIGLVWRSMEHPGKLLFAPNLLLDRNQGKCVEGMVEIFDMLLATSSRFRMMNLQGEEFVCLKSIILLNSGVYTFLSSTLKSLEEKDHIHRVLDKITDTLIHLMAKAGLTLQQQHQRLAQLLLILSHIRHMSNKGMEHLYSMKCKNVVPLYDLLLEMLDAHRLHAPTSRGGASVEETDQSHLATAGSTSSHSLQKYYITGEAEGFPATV
Sequence of Thyrotropin receptor (Homo sapiens) (P16473 whole entry, looked up): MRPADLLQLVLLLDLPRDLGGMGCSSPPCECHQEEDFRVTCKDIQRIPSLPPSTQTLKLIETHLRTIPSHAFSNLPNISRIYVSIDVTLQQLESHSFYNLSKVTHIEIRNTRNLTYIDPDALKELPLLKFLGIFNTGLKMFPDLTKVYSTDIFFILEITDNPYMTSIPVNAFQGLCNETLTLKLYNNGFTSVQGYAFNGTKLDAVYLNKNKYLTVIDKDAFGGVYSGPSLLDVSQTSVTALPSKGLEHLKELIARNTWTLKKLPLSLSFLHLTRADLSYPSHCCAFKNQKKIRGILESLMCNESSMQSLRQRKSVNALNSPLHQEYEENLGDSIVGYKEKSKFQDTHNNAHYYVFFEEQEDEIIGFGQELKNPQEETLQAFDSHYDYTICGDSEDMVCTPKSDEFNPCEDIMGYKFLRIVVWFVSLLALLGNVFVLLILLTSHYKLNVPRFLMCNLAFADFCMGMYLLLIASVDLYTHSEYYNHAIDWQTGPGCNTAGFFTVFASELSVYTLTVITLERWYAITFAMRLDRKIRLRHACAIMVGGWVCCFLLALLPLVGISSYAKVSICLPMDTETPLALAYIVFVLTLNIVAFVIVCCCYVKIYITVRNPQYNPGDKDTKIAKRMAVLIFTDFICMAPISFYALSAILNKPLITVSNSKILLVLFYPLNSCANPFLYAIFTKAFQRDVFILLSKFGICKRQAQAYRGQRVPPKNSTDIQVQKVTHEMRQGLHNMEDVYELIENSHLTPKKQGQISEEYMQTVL
Sequence of Androgen receptor (Homo sapiens) (P10275 whole entry, looked up): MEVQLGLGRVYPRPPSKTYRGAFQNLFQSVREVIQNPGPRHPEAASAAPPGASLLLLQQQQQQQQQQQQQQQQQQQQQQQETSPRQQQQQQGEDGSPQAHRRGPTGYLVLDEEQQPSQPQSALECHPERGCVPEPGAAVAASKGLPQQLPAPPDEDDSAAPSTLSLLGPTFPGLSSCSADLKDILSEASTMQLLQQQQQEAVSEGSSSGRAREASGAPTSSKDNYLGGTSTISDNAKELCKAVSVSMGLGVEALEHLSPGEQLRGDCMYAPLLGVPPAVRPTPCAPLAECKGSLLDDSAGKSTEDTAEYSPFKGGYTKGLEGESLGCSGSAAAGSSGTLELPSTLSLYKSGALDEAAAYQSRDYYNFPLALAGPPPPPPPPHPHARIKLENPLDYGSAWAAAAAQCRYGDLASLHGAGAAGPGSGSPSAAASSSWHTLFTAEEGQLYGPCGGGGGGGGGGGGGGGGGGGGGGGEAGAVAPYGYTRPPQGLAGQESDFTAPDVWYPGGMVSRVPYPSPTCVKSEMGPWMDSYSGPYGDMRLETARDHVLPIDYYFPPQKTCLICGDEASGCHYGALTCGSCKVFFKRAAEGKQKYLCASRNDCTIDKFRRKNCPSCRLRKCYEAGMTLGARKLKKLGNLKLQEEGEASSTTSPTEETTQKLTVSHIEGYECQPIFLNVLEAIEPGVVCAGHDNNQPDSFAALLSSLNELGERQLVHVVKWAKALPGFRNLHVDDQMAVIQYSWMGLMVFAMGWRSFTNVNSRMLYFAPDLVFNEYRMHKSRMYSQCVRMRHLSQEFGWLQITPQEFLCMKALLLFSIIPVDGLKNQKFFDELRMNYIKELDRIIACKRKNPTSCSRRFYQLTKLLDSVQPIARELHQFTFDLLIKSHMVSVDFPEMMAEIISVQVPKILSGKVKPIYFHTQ

SMILES | Potency [1] | Potency [2] | Potency [3] | Potency [4] | Potency [5] | Potency [6] | Potency [7] | Potency [8] | outcome [9] | Potency [10] | outcome [11] | Potency [12] | Potency [13] | Potency [14] | Potency [15] | Potency [16] | Potency [17] | Potency [18]
Cc1nc(Nc2ncc(C(=O)Nc3c(C)cccc3Cl)s2)cc(N2CCN(CCO)CC2)n1 | inactive | inactive | 0.075 µM (active) | inactive | inactive | 23.7 µM (active) | inactive | inactive | inactive | 26.6 µM (active) | inactive | 13.3 µM (active) | – | – | – | – | – | –
CCCCCCCCCCCCN(CCO)CCO | inactive | inactive | – | 21.6 µM (active) | – | – | 60.9 µM (active) | inactive | inactive | inactive | – | 60.9 µM (active) | inactive | 60.9 µM (active) | 60.9 µM (active) | inactive | inactive | –
O=C1NCN(c2ccccc2)C12CCN(CCCC(c1ccc(F)cc1)c1ccc(F)cc1)CC2 | inactive | inactive | – | – | inactive | 18.8 µM (active) | 26.6 µM (active) | – | inactive | inactive | – | 26.6 µM (active) | inactive | 29.8 µM (active) | – | – | inactive | –
CCCCCCC(C)OC(=O)COc1nc(F)c(Cl)c(N)c1Cl (configuration not stated) | inactive | – | inactive | inactive | – | – | inactive | – | inactive | inactive | inactive | – | inactive | inactive | 68.6 µM (active) | – | inactive | inactive
CC(C)c1cccc(C(C)C)c1N1C(=O)c2ccc(O)cc2C1=O | inactive | inactive | – | 13.7 µM (active) | – | – | – | – | inactive | – | inactive | 6.11 µM (active) | inactive | – | – | – | inactive | inactive
CCCCCCC(C)Nc1ccc(Nc2ccccc2)cc1 (configuration not stated) | inactive | inactive | – | – | inactive | 48.6 µM (active) | – | – | – | – | – | 48.6 µM (active) | inactive | inactive | – | – | – | –
CN1CCN(C2Cc3ccccc3Sc3ccc(Cl)cc32)CC1 (configuration not stated) | inactive | inactive | – | – | inactive | – | 18.8 µM (active) | inactive | inactive | – | – | 26.6 µM (active) | inactive | – | 21.1 µM (active) | inactive | inactive | –
CC1=C(/C=C/C(C)=C/C=C/C(C)=C\C=O)C(C)(C)CCC1 | inactive | inactive | – | 25.8 µM (active) | inactive | 32.5 µM (active) | – | – | inactive | – | inactive | inactive | inactive | – | 41 µM (active) | – | – | –
O=C1c2c(O)ccc([N+](=O)[O-])c2C(=O)c2c([N+](=O)[O-])ccc(O)c21 | – | 21.5 µM (active) | 17.1 µM (active) | 1.52 µM (active) | inactive | – | 17.1 µM (active) | inactive | – | inactive | – | – | inactive | 27.1 µM (active) | 15.2 µM (active) | – | 24.1 µM (active) | 10.8 µM (active)
Cc1cc(Nc2ccc(O)cc2)ccc1N | – | – | 30.5 µM (active) | – | inactive | inactive | inactive | – | – | – | inactive | – | – | 24.2 µM (active) | 27.2 µM (active) | – | 30.5 µM (active) | 24.2 µM (active)
Oc1ccc(-c2ccc(O)cc2)cc1 | – | inactive | – | 6.15 µM (active) | 2.75 µM (active) | – | inactive | – | inactive | inactive | – | – | inactive | inactive | – | – | inactive | –
Cc1cccc(C)c1NC(=O)CN1CCN(CCCC(c2ccc(F)cc2)c2ccc(F)cc2)CC1 | inactive | inactive | – | – | inactive | – | 26.6 µM (active) | – | inactive | – | – | – | inactive | – | 26.6 µM (active) | – | – | –

Reference: PubChem BioAssay (Tox21)
